Among the test systems are NCI-H23 lung; NCI-H226 lung; NCI-H322M lung; HOP-62 NSCLC; NCI-H460 lung; HOP-92 NSCLC; NCI-H522 lung; A549/ATCC NSCLC; 786-0 renal; COLO 205 colon; DU-145 prostate; K-562 leukemia; MALME-3M melanoma; MDA-MB-231 breast; RXF 393 renal; SF-268 CNS; SF-295 CNS; SF-539 CNS; UACC-257 melanoma; M14 melanoma.
Experiment in all cases: NCI-60 one-dose screen, 48 h (100 = growth as untreated, 0 = no growth, -100 = all killed)
Conditions in all cases: 10 µM unless noted

Structures are written as SMILES. About 83,000 compounds went through this panel and 20% of them were active in at least one assay; those are over-represented in the sample as a whole.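 96-well plates, one dose, 48 hours. Percent growth reported; active if below 10.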 Values without a mark were called inactive. The source made the active and inactive calls.

Take `COc1ccc(/C=N/NC(=O)Cn2c(-c3ccc(S(C)(=O)=O)cc3)nc3ccccc32)cc1`: the growth was 95.5% in the experiment on NCI-H23 lung; 99.6% with NCI-H226 lung; 91.3% in the experiment on NCI-H322M lung; 107% with HOP-62 NSCLC; 102% with NCI-H460 lung; 94.1% in the experiment with HOP-92 NSCLC. Also, the growth in the experiment with NCI-H522 lung was 92.9%; with A549/ATCC NSCLC, 113%; with 786-0 renal, 99.3%; in the experiment with COLO 205 colon, 111%; in the experiment on DU-145 prostate, 111%; in the experiment on K-562 leukemia, 98.9%. Besides, the growth is 89% in the experiment with MALME-3M melanoma; 95.8% in the experiment on MDA-MB-231 breast; 104% with RXF 393 renal; 102% in the experiment on SF-268 CNS; 93.1% in the experiment with SF-295 CNS; 96.4% with SF-539 CNS. Moreover, the growth with UACC-257 melanoma is 112%; with M14 melanoma it was 92.1%.

Take `O=c1oc2c(cc1-c1ccccc1)c(=O)[nH]c1ccccc12`: the growth with NCI-H23 lung is 95.8%; in the experiment on NCI-H226 lung, 102%; in the experiment on NCI-H322M lung, 104%; in the experiment with HOP-62 NSCLC it was 106%; in the experiment with NCI-H460 lung, 105%; in the experiment with HOP-92 NSCLC, 103%. In addition, the growth with NCI-H522 lung was 94.2%; in the experiment with A549/ATCC NSCLC it was 97.7%; with 786-0 renal, 85.9%; in the experiment with COLO 205 colon, 107%; in the experiment with DU-145 prostate, 105%; in the experiment with K-562 leukemia, 89.2%. Also, the growth in the experiment with MALME-3M melanoma is 95.7%; with MDA-MB-231 breast, 96.8%; in the experiment with RXF 393 renal it was 102%; with SF-268 CNS it was 100%; in the experiment on SF-295 CNS, 94.6%; in the experiment with SF-539 CNS, 106%. Besides, the figures for the growth in the experiment with UACC-257 melanoma and in the experiment with M14 melanoma were 100% and 99.7%, respectively.

In the case of `Nc1cccc(-c2ccc(COc3ccc(CC4SC(=O)NC4=O)cc3)cc2)c1` (stereo not drawn), the growth is 70.5% with NCI-H23 lung; 94.1% with NCI-H226 lung; 89.6% with NCI-H322M lung; 48.4% with HOP-62 NSCLC; 43.8% with NCI-H460 lung; 42.3% in the experiment with HOP-92 NSCLC. In addition, the growth with A549/ATCC NSCLC was 44.8%; with 786-0 renal, 77.9%; in the experiment with COLO 205 colon, 101%; with DU-145 prostate, 83.2%; in the experiment with K-562 leukemia, 21.6%; with MALME-3M melanoma, 42.5%. For the same molecule, the growth with MDA-MB-231 breast was 73.4%; in the experiment with RXF 393 renal it was 77.7%; in the experiment with SF-268 CNS, 70.6%; in the experiment on SF-295 CNS it was 63.8%; in the experiment on SF-539 CNS, 64.3%; in the experiment on UACC-257 melanoma, 71%. In the experiment with M14 melanoma, the growth was 36.5%.

Regarding `O=C(Nc1ccc(Oc2cccc(Cl)c2)c(Cl)c1)c1cccnn1`, the growth with NCI-H23 lung is 84.1%; in the experiment with NCI-H226 lung it was 78.8%; in the experiment with NCI-H322M lung, 93.9%; in the experiment on HOP-62 NSCLC it was 101%; in the experiment on NCI-H460 lung it was 99.8%; in the experiment on HOP-92 NSCLC, 84.4%. Further, the growth with A549/ATCC NSCLC was 75.3%; in the experiment on 786-0 renal it was 77.4%; in the experiment with COLO 205 colon, 106%; in the experiment with DU-145 prostate, 86.3%; with K-562 leukemia, 77%; in the experiment with MALME-3M melanoma, 104%. In addition, the growth was 95.5% in the experiment on MDA-MB-231 breast; 90.3% with RXF 393 renal; 83.9% in the experiment with SF-268 CNS; 82.2% with SF-295 CNS; 95.3% with SF-539 CNS; 104% in the experiment on UACC-257 melanoma.

`CCCN(CCSSCCNc1nc(N(C)O)nc(N(C)O)n1)c1nc(N(C)O)nc(N(C)O)n1`: the growth was 84% in the experiment with NCI-H23 lung; 82.6% in the experiment with NCI-H226 lung; 44.5% in the experiment on NCI-H322M lung; 24.5% with HOP-62 NSCLC; 28.4% in the experiment with NCI-H460 lung; 58.3% with HOP-92 NSCLC. In addition, the growth was 48% in the experiment on A549/ATCC NSCLC; 70% with 786-0 renal; 24.2% in the experiment on COLO 205 colon; 54.4% in the experiment on DU-145 prostate; 157% with K-562 leukemia; 62.1% in the experiment with MALME-3M melanoma. Moreover, the growth with MDA-MB-231 breast was 66.6%; with RXF 393 renal, 72.9%; in the experiment with SF-268 CNS, 42.1%; in the experiment with SF-295 CNS, 48.7%; in the experiment with SF-539 CNS, 62.8%; in the experiment on UACC-257 melanoma, -2.3% (active). In addition, the growth in the experiment on M14 melanoma is 84.4%.

For `Cc1cc(O)cc(-c2nn(C)cc2-c2cc(N3CCOCC3)nc(-c3cccnc3)n2)c1`, the growth with NCI-H23 lung was 56.1%; with NCI-H226 lung it was 36.7%; in the experiment on NCI-H322M lung, 59.7%; in the experiment with HOP-62 NSCLC it was 49.3%; with NCI-H460 lung, 12.4%; with HOP-92 NSCLC, 6.01% (active). Besides, the growth is 39.3% with A549/ATCC NSCLC; 18.2% with 786-0 renal; 16.3% in the experiment on COLO 205 colon; 53.7% in the experiment with DU-145 prostate; 21.6% in the experiment on K-562 leukemia; 55.7% in the experiment with MALME-3M melanoma. Also, the growth with MDA-MB-231 breast is 53.2%; in the experiment on RXF 393 renal, 9.64% (active); in the experiment with SF-268 CNS, 44.8%; in the experiment on SF-295 CNS, 14.9%; in the experiment on SF-539 CNS it was -12.8% (active); in the experiment on UACC-257 melanoma, 61.3%.

In the case of `Cc1ccc(S(=O)(=O)N2CCCN(c3nc(-c4ccccc4)nc4nc(-c5ccccc5)oc34)CC2)cc1`, the growth is 100% in the experiment on NCI-H23 lung; 99.5% in the experiment with NCI-H226 lung; 97.3% with NCI-H322M lung; 101% in the experiment with HOP-62 NSCLC; 103% with NCI-H460 lung; 110% with HOP-92 NSCLC. In addition, the growth was 106% with A549/ATCC NSCLC; 102% in the experiment on 786-0 renal; 124% in the experiment on COLO 205 colon; 113% in the experiment on DU-145 prostate; 97.3% in the experiment with K-562 leukemia; 111% in the experiment with MALME-3M melanoma. Besides, the growth in the experiment with MDA-MB-231 breast is 96.8%; with RXF 393 renal, 128%; in the experiment with SF-268 CNS it was 106%; in the experiment on SF-295 CNS it was 105%; with SF-539 CNS, 96%; with UACC-257 melanoma, 108%. The growth in the experiment on M14 melanoma is 110%.

As for `O=C(NC1CCC(Br)CC1)C1CCCC(S(=O)(=O)NC2CCCCC2)C1` (stereo not drawn), the growth was -3.95% [25 µM] (active) with NCI-H23 lung; 19.7% [25 µM] in the experiment on NCI-H226 lung; 41.9% [25 µM] in the experiment with NCI-H322M lung; 13.8% [25 µM] with HOP-62 NSCLC; 14.1% [25 µM] in the experiment with NCI-H460 lung; -15.2% [25 µM] (active) in the experiment with HOP-92 NSCLC. In addition, the growth in the experiment on NCI-H522 lung was -3.79% [25 µM] (active); in the experiment on A549/ATCC NSCLC, 10.4% [25 µM]; in the experiment on 786-0 renal, 36% [25 µM]; in the experiment on COLO 205 colon it was 13% [25 µM]; in the experiment with DU-145 prostate it was 29.9% [25 µM]; with K-562 leukemia, 8.64% [25 µM] (active). Besides, the growth is 19.5% [25 µM] in the experiment on MALME-3M melanoma; 36.1% [25 µM] in the experiment with MDA-MB-231 breast; 37.2% [25 µM] with RXF 393 renal; 20.8% [25 µM] in the experiment with SF-268 CNS; -4.06% [25 µM] (active) with SF-295 CNS; 28.8% [25 µM] with SF-539 CNS. Also, the results for the growth in the experiment on UACC-257 melanoma and in the experiment on M14 melanoma were -6.91% [25 µM] (active) and 22.1% [25 µM], respectively.

The values above are taken from PubChem BioAssay (NCI).
